One assay has as its system MCC-13. In words: qHTS assay to identify novel small-molecules to repurpose for Merkel cell carcinoma treatment (AID 1296009). Note: nearly all actives have a fitted effect of over 60% in size. Particulars: MCC and control cell lines, CellTiter-Glo viability, 72 h; series mostly up to 46 µM. The essentials: (§1)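 Dose-response viability screen; 72 hr exposure at 37 degree celsius; CellTiter-Glo added, 10 min room temperature, luminescence read; RLUs scaled between no-cell and DMSO wells.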
(In qHTS, concentration-response curves come from the screen itself.)

The next assay has as its system MCC-26. The description is as above. The note with it: MCC and control cell lines, CellTiter-Glo viability, 72 h; series mostly up to 46 µM. Summed up: as §1
Background: ATP-based viability assays read luminescence as a measure of living cells.

For another assay, the system named is MKL-1. The description is as above. The note with it: MCC and control cell lines, CellTiter-Glo viability, 72 h; series mostly up to 46 µM. The essentials: as §1
A further assay has as its system UISO. The assay is described as above. The note with it: MCC and control cell lines, CellTiter-Glo viability, 72 h; series mostly up to 46 µM. Summed up: as §1
In the next assay the test system is C33A. The assay is described as follows: Primary qHTS to identify gynecologic anti-cancer compounds using libraries of approved drugs and bioactive compounds (AID 1345084). Note: nearly all actives have a fitted effect of over 55% in size. The note with it: Gynecologic cancer cell panel viability, ATPlite luminescence, 48 h; series mostly up to 57.5 µM. The essentials: (§2)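 Cytotoxicity screen measuring ATP content by luciferase luminescence. Each compound is applied at five concentrations for 48 h at 37 C with 5% CO2.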

In another assay the test system is CAOV3. Described as above. Particulars: Gynecologic cancer cell panel viability, ATPlite luminescence, 48 h; series mostly up to 57.5 µM. The essentials:
as §2

Another assay deals with CASKI. Described as above. The note with it: Gynecologic cancer cell panel viability, ATPlite luminescence, 48 h; series mostly up to 57.5 µM. Summed up: as §2
The subject of a further assay is Es-2. The description is as above. The note with it: Gynecologic cancer cell panel viability, ATPlite luminescence, 48 h; series mostly up to 57.5 µM. The essentials:
as §2

A further assay concerns HeLa. Described as above. The note with it: Gynecologic cancer cell panel viability, ATPlite luminescence, 48 h; series mostly up to 57.5 µM. Summed up:
as §2

In a further assay the test system is Hek293T. Described as above. Particulars: Gynecologic cancer cell panel viability, ATPlite luminescence, 48 h, control line for the selectivity index; series mostly up to 57.5 µM. Summed up:
as §2

For a further assay, the system named is JEG-3. Described as above. The note with it: Gynecologic cancer cell panel viability, ATPlite luminescence, 48 h; series mostly up to 57.5 µM. Summed up: as §2
A further assay relates to OV90. Described as above. Particulars: Gynecologic cancer cell panel viability, ATPlite luminescence, 48 h; series mostly up to 57.5 µM. Summed up:
as §2

A further assay has as its system PA-1. The description is as above. Particulars: Gynecologic cancer cell panel viability, ATPlite luminescence, 48 h; series mostly up to 57.5 µM. The essentials: as §2
In a further assay the test system is SKOV3. The description is as above. Particulars: Gynecologic cancer cell panel viability, ATPlite luminescence, 48 h; series mostly up to 57.5 µM. The essentials: as §2
A further assay relates to Tov-21-G. The description is as above. Particulars: Gynecologic cancer cell panel viability, ATPlite luminescence, 48 h; series mostly up to 57.5 µM. Summed up: as §2
Another assay relates to Tov112D. Described as above. Particulars: Gynecologic cancer cell panel viability, ATPlite luminescence, 48 h; series mostly up to 57.5 µM. The essentials:
as §2

The next assay concerns WaGa. In words: qHTS assay to identify novel small-molecules to repurpose for Merkel cell carcinoma treatment (AID 1296009). Note: nearly all actives have a fitted effect of over 60% in size. The note with it: MCC and control cell lines, CellTiter-Glo viability, 72 h; series mostly up to 46 µM. Summed up:
as §1

The test system of another assay is MKL-2. Described as above. The note with it: MCC and control cell lines, CellTiter-Glo viability, 72 h; series mostly up to 46 µM. Summed up:
as §1

A further assay relates to NIH3T3. The assay is described as above. Particulars: MCC and control cell lines, CellTiter-Glo viability, 72 h; at 44.8 µM (top of the series) unless noted. The essentials:
as §1

The structures appear in SMILES notation. Inconclusive results are not listed. Calls of active or inactive are those of the source. Calls come from the whole dose curve; as a rule, active = well fitted curve in the direction sought with a large enough effect; inconclusive = small, poorly fitted or top-dose-only effect, or another doubt; inactive = no such curve, though single readings can be large; an effect the other way counts as inactive or inconclusive. Where a SMILES comes first, the peptide text is derived from it. [ ]: non-standard residue; d: D form. pGlu = O=C1CC[C@@H](C(=O)O)N1
Potency is the fitted concentration of half-maximal effect.

Consider `Cc1ccc(CCn2c3c(c4cc(Cl)ccc42)CN(C)CC3)cn1`, for which the Potency result in the assay on MCC-13, in the assay on MCC-26, with MKL-1, in the assay with UISO, in the assay with C33A and in the assay with CAOV3 was “inactive” in each case. For the same compound, the Potency result in the assay on CASKI, in the assay with Es-2, in the assay with HeLa, in the assay with Hek293T, in the assay with JEG-3 and in the assay with OV90 was “inactive” each time. In addition, the Potency result with PA-1, in the assay on SKOV3, in the assay with Tov-21-G and with Tov112D was “inactive” each time.
`CN(C)CCOC(c1ccccc1)c1ccc(Br)cc1` (centres undefined): the Potency entry with MCC-13, in the assay on MCC-26, in the assay on MKL-1, with UISO, with C33A and in the assay with CAOV3 was “inactive” each time. Moreover, the Potency entry with CASKI, in the assay with Es-2, in the assay on HeLa, in the assay on Hek293T, with JEG-3 and in the assay on PA-1 was “inactive” throughout. Further, the Potency result in the assay on Tov-21-G and with Tov112D was “inactive” throughout. Also, the values for the Potency with WaGa and with OV90 were 23.7 µM (active) and 12.6 µM (active), respectively.
Regarding `CCCCC/C=C\C/C=C\CCCCCCCC(=O)NC(C)c1ccccc1` (centres undefined), the Potency entry with MCC-13, in the assay on MCC-26, with MKL-1, with UISO, in the assay with WaGa and in the assay on C33A was “inactive” each time. The Potency entry in the assay with CAOV3, in the assay with CASKI, in the assay on Es-2, with HeLa, in the assay on Hek293T and in the assay with JEG-3 was “inactive” each time. Besides, the Potency entry in the assay with PA-1, with Tov-21-G and in the assay on Tov112D was “inactive” throughout.
As for `CCCN(CCC)C(=O)C(CCC(=O)OCCCN1CCN(CCOC(=O)Cc2c(C)n(C(=O)c3ccc(Cl)cc3)c3ccc(OC)cc23)CC1)NC(=O)c1ccccc1` (centres undefined), the Potency entry in the assay on MCC-13, in the assay on MCC-26, in the assay with MKL-1, with UISO, in the assay on C33A and in the assay on CAOV3 was “inactive” in each case. For the same compound, the Potency entry in the assay with CASKI, in the assay with Es-2, with HeLa, in the assay on Hek293T, with JEG-3 and in the assay with OV90 was “inactive” in each case. The Potency result with PA-1, in the assay on Tov-21-G and with Tov112D was “inactive” in each case.
`CC(=O)[C@@]1(O)CC[C@H]2[C@@H]3C[C@H](C)C4=CC(=O)CC[C@]4(C)[C@H]3CC[C@@]21C`: the Potency result in the assay with MCC-13, with MCC-26, in the assay with MKL-1, with UISO, with WaGa and in the assay on C33A was “inactive” each time. For the same compound, the Potency entry in the assay with CAOV3, with CASKI, in the assay on Es-2, in the assay on HeLa, in the assay on Hek293T and in the assay with JEG-3 was “inactive” throughout. Further, the Potency entry with OV90, with PA-1, in the assay on SKOV3, in the assay on Tov-21-G and in the assay with Tov112D was “inactive” each time.
Take `CCNC(=O)[C@@H]1CCCN1C(=O)[C@H](CCCN=C(N)N)NC(=O)[C@H](CC(C)C)NC(=O)CNC(=O)[C@H](Cc1ccc(O)cc1)NC(=O)[C@H](CO)NC(=O)[C@H](Cc1c[nH]c2ccccc12)NC(=O)[C@H](Cc1cnc[nH]1)NC(=O)[C@@H]1CCC(=O)N1` ([pGlu]HWSYGLRP-NHEt): the Potency result with MCC-13, with MCC-26, with MKL-1, with UISO, in the assay on WaGa and in the assay with C33A was “inactive” throughout. Moreover, the Potency result in the assay on CAOV3, in the assay with CASKI, in the assay on Es-2, in the assay with HeLa, in the assay with Hek293T and in the assay with JEG-3 was “inactive” each time. The Potency result in the assay with OV90, in the assay on PA-1, in the assay on SKOV3, with Tov-21-G and in the assay on Tov112D was “inactive” throughout.
Take `C=CC[N+]1([C@H]2C[C@H]3[C@@H]4CC[C@H]5C[C@H](OC(C)=O)[C@@H](N6CCCCC6)C[C@]5(C)[C@H]4CC[C@]3(C)[C@H]2OC(=O)CC)CCCCC1`: the Potency entry with MCC-13, in the assay on MCC-26, in the assay on MKL-1, with UISO, with WaGa and in the assay with C33A was “inactive” in each case. The Potency result in the assay with CAOV3, in the assay on CASKI, in the assay with Es-2, with HeLa, in the assay with Hek293T and in the assay with JEG-3 was “inactive” each time. For the same compound, the Potency result in the assay on PA-1, in the assay with SKOV3, in the assay on Tov-21-G and in the assay on Tov112D was “inactive” in each case.
On to `COc1cc2nc(Cl)nc(N)c2cc1OC`, for which the Potency result in the assay on MCC-13, in the assay with MCC-26, with MKL-1, in the assay on MKL-2, in the assay with C33A and in the assay on CASKI was “inactive” each time. The Potency entry with Es-2, with HeLa, with Hek293T, in the assay with JEG-3, with OV90 and with PA-1 was “inactive” each time. Also, the Potency entry in the assay with SKOV3, with Tov-21-G and in the assay with Tov112D was “inactive” each time.
As for `CC(C)(Oc1ccc(Cl)cc1)C(=O)OCCCOC(=O)C(C)(C)Oc1ccc(Cl)cc1`, the Potency entry with MCC-13, with MCC-26, in the assay with MKL-1, with UISO, in the assay on WaGa and in the assay with C33A was “inactive” throughout. Further, the Potency result in the assay with CAOV3, in the assay with CASKI, with Es-2, with HeLa, with Hek293T and in the assay on JEG-3 was “inactive” in each case. The Potency result in the assay with OV90, in the assay on PA-1, with SKOV3, in the assay with Tov-21-G and in the assay on Tov112D was “inactive” throughout.
As to `C[C@H](CN1CCCC1)C(=O)c1ccc(C(F)(F)F)cc1`, the Potency entry with MCC-13, with MCC-26, in the assay with MKL-1, in the assay on UISO, in the assay with WaGa and in the assay on CAOV3 was “inactive” throughout. For the same compound, the Potency result in the assay with CASKI, in the assay on Es-2, in the assay on HeLa, in the assay on Hek293T, in the assay with JEG-3 and with OV90 was “inactive” in each case. In addition, the Potency entry with PA-1, with SKOV3, in the assay on Tov-21-G and in the assay with Tov112D was “inactive” throughout.
Regarding `COc1ccc2c(c1)c(CC(=O)OC/C=C(\C)CC/C=C(\C)CCC=C(C)C)c(C)n2C(=O)c1ccc(Cl)cc1`, the Potency entry with MCC-13, in the assay on MCC-26, in the assay on MKL-1, with UISO, with C33A and with CAOV3 was “inactive” in each case. Further, the Potency result with CASKI, with Es-2, with HeLa, in the assay on Hek293T, with JEG-3 and in the assay with OV90 was “inactive” each time. For the same compound, the Potency result in the assay on PA-1, in the assay with SKOV3, in the assay with Tov-21-G and in the assay on Tov112D was “inactive” throughout.
As to `COC(=O)C1=C(C)NC(COC(N)=O)=C(C(=O)OC(C)C)C1c1cccc(Cl)c1Cl` (centres undefined), the Potency result in the assay on MCC-13, in the assay with MCC-26, in the assay on MKL-1, with UISO, in the assay with C33A and in the assay with CAOV3 was “inactive” throughout. Also, the Potency result in the assay with CASKI, in the assay with Es-2, in the assay on HeLa, with Hek293T, with JEG-3 and with OV90 was “inactive” throughout. The Potency result with PA-1, with SKOV3, in the assay with Tov-21-G and in the assay on Tov112D was “inactive” each time.
As to `CCOC(=O)c1cc(=O)c2c(OCC(COc3cccc4oc(C(=O)OCC)cc(=O)c34)OC(=O)[C@@H](N)CCCCN)cccc2o1`, the Potency result in the assay on MCC-13, in the assay on MCC-26, in the assay with MKL-1, in the assay on UISO, with C33A and in the assay on CAOV3 was “inactive” throughout. For the same compound, the Potency result in the assay with CASKI, in the assay on Es-2, with HeLa, in the assay with Hek293T, in the assay on JEG-3 and with OV90 was “inactive” throughout. The Potency entry in the assay on PA-1, in the assay on SKOV3, with Tov-21-G and with Tov112D was “inactive” in each case. Moreover, in the assay with NIH3T3, the outcome was inactive.
Turning to `CC(C)(c1ccc(O)cc1)c1ccc(O)cc1`, the Potency result with MCC-13, with MCC-26, in the assay with MKL-1, in the assay on MKL-2, with C33A and with CAOV3 was “inactive” throughout. The Potency result in the assay on CASKI, in the assay on Es-2, in the assay on HeLa, in the assay on Hek293T, with JEG-3 and in the assay with PA-1 was “inactive” each time. In addition, the Potency result in the assay with SKOV3, in the assay on Tov-21-G and in the assay on Tov112D was “inactive” throughout.

The values above are taken from PubChem BioAssay (NCATS).
